What all share (assay type): functional
Test [1] concerns Plasmodium falciparum. Put plainly: GSK_TCMDC: Inhibition of Plasmodium falciparum 3D7 in whole red blood cells, using parasite LDH activity as an index of growth. Test compounds present at 2uM.
In test [2] the test system is Plasmodium falciparum. The experiment in a line: GSK_TCMDC: Inhibition of Plasmodium falciparum Dd2 in whole red blood cells, using parasite LDH activity as an index of growth. Test compounds present at 2uM.
The test system of the next test is HepG2. Put plainly: GSK_TCMDC: Percent inhibition of human HepG2 cell line. Test compounds present at 10uM.

For orientation: Inhibition means the drop in the measured response relative to a control, in per cent. A low value points to a weak effect.

On to `C=C[C@H]1CN(CCCCCCC)CC[C@H]1CC(=O)Nc1cnnc2ccc(OC)cc12.O=C(O)C(=O)O`, for which the Inhibition in the test on Plasmodium falciparum [1] worked out at 100%; in the test on Plasmodium falciparum [2] it was 100%; in the test on HepG2, 12%.
For `COCCNCc1ccc(-c2cccc(CNC3CCN(Cc4ccccc4)CC3)c2)cc1.O=C(O)C(F)(F)F`, the values for the Inhibition with Plasmodium falciparum [1], in the test with Plasmodium falciparum [2] and in the test on HepG2 were 100%, 100% and 30%, respectively.
With `COc1ccc(NC(=O)/C=C/c2cc(F)cc(C(F)(F)F)c2)cc1OCCN(C(C)C)C(C)C.O=C(O)C(F)(F)F`, the Inhibition was 97% in the test on Plasmodium falciparum [1], 21% with Plasmodium falciparum [2] and 18% in the test with HepG2.
For `COc1cccc(C(=O)NCCc2cccc(Cl)c2)c1Oc1ccccc1` the same measures were 97%, 90% and 28%.
Take `Cc1cc(NCCc2ccc(O)cc2)nc(NCC(c2ccccc2)c2ccccc2)n1`: the Inhibition in the test with Plasmodium falciparum [1] was 100%; in the test on Plasmodium falciparum [2], 77%; with HepG2, 22%.
In the same order, the values of `COc1ccc2[nH]ccc(=NN=Cc3ccccc3F)c2c1` are 100%, 98% and 23%.
Turning to `Cc1ccccc1C1CCN(C2CCC(NC(=O)c3cc4cc(Cl)ccc4o3)CC2)CC1` (stereo unspecified), the Inhibition came out at 89% in the test with Plasmodium falciparum [1], 30% in the test with Plasmodium falciparum [2] and 22% with HepG2.
Consider `Cc1ccc2c(=NN=Cc3cccc(Cl)c3)cc(C)[nH]c2c1`, for which the Inhibition in the test on Plasmodium falciparum [1] amounted to 96%; in the test with Plasmodium falciparum [2], 52%; in the test on HepG2, 50%.
For `CCC(ON1C(N)=NC(N)=NC1(C)C)c1ccccc1` (stereo unspecified) the same measures were 96%, 0% and 61%.
In the same order, the values of `CCCC(C)Nc1nc(C)cc(N[C@@H](CC(C)C)C(=O)NCc2ccc(C)cc2)n1.O=C(O)C(F)(F)F` (stereo partly specified) are 98%, 51% and 16%.
Take `C[C@@H](C(=O)N1CCOCC1)N1CC[C@H](NS(=O)(=O)c2ccc3ccnc(N)c3c2)C1=O.O=CO`: the figures for the Inhibition in the test with Plasmodium falciparum [1], in the test on Plasmodium falciparum [2] and in the test on HepG2 were 84%, 61% and 0%, respectively.
In the same order, the values of `Cc1[nH]c(C)c(-c2ccc(-c3ccccc3F)nc2)c(=O)c1Cl` are 97%, 97% and 7%.
Turning to `CC(C)(C)c1ccc(CN2CCC(CNC(=O)c3cc(-c4ccccc4C(F)(F)F)cs3)C2)cc1.O=C(O)C(F)(F)F` (stereo unspecified), the values for the Inhibition with Plasmodium falciparum [1], with Plasmodium falciparum [2] and with HepG2 were 92%, 11% and 61%, respectively.
For `COc1cccc2[nH]c(NCCCNCc3cc(Br)cc(Br)c3)nc12` the same measures were 88%, 2% and 5%.
For `COc1ccc(-c2cccc(NC(=O)c3cccc(C#N)c3)c2)cc1CN1CCCC1.O=C(O)C(F)(F)F` the same measures were 98%, 32% and 28%.
In the same order, the values of `COc1ccc(-c2ccccc2OCCCNc2nc(NCCc3ccc(O)cc3)nc(N3CCNCC3)n2)cc1.O=C(O)C(F)(F)F` are 99%, 3% and 36%.
As for `CN(c1ccccc1)c1ccnc(NC(=N)Nc2ccc(Cl)cc2)n1`, the results for the Inhibition in the test on Plasmodium falciparum [1], in the test with Plasmodium falciparum [2] and in the test with HepG2 were 87%, 6% and 30%, respectively.
As to `COCCNCc1ccc(-c2ccc(CNc3ccc4ncccc4c3)cc2)cc1.O=C(O)C(F)(F)F`, the values for the Inhibition in the test with Plasmodium falciparum [1], with Plasmodium falciparum [2] and in the test with HepG2 were 85%, 4% and 41%, respectively.
In the same order, the values of `Cc1cc(N)c2cc(NC(=O)c3cccc4ccccc34)ccc2n1.Cl` are 98%, 13% and 18%.
For `Cc1cc2nc(-c3ccc(/C=C/C(=O)NCCCc4ccccc4)cc3)[nH]c2cc1C` the same measures were 96%, 13% and 15%.
In the same order, the values of `COc1ccc(O)cc1Cc1cnc2nc(N)nc(N)c2c1C` are 92%, 97% and 67%.
Consider `CC(C)(NCc1ccc(OC(F)(F)F)cc1)c1nc(-c2ccc(Cl)c(O)c2)c(-c2ccncc2)[nH]1.Cl`, for which the Inhibition in the test with Plasmodium falciparum [1] is 94%; in the test on Plasmodium falciparum [2] it was 32%; in the test with HepG2, 65%.
In the same order, the values of `O=C(Nc1ccc(C(F)(F)F)cc1)c1ccc(NCCCN2CCCCCC2)c([N+](=O)[O-])c1` are 100%, 98% and 42%.
In the same order, the values of `O=C(Cn1c(SCc2cccc(F)c2F)cc(=O)c2ccccc21)N(CCc1c[nH]cn1)Cc1ccc(-c2ccc(C(F)(F)F)cc2)cc1` are 100%, 72% and 18%.
For the compound `CCCCCCOc1ccc(C(=O)NCCCC2CCN(CCCCCNC(=O)C=Cc3ccc(Cl)c(Cl)c3)CC2)cc1`, the Inhibition was found to be 94% in the test on Plasmodium falciparum [1], 25% in the test with Plasmodium falciparum [2] and 22% in the test on HepG2.
For `Cc1ccc(-c2nc(N3CCN(C(=O)c4ccco4)CC3)c3ccc(Cl)cc3n2)cc1` the same measures were 90%, 78% and 17%.
In the same order, the values of `CCCCNC(=O)c1cc(CNC2CCCCC2)ccc1-c1cccc(CNCc2ccc(-c3ccccc3)cc2)c1.O=C(O)C(F)(F)F` are 100%, 85% and 100%.

The values above are taken from ChEMBL document CHEMBL1157539, “Thousands of chemical starting points for antimalarial lead identification” (Nature, 2010).
